Potency and affinity values are given separately. Activity calls are given as the source filed them.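 How the source made its calls: active means every repeat test judged active, meaning a falling signal with potency within twice the top valid dose; inconclusive means repeat tests disagree on the call; inactive means every repeat test inactive, including signal moving upward.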
biological target: Cyclin-dependent kinase 2 (Homo sapiens) (UniProt P24941); assay: inhibition of human CDK2/cyclin A – biochemical, cherry-picked samples, selectivity assay for Dyrk1A inhibitor project, dose response (AID 602127); conditions: ADP-Glo luminescence, 60 min; series mostly up to 10 µM; activity change, negative = inhibition: at the top concentration

Activity change, negative = inhibition, inactive:
Cc1ccsc1CN(C)c1ncnc2ccc(-c3ccc(CO)o3)cc12 -20.1%
Brc1ccc(CNc2nccc(-c3ccc4c(c3)OCO4)n2)cc1Br 2.82%
CN(C)c1ccc(-c2nccc(NCc3cccs3)n2)cc1 1.17%
CSCC(=O)Nc1nc(-c2ccc3c(c2)OCCO3)cs1 -13.3%
CCCC(=O)Nc1nc(-c2ccc3c(c2)OCCO3)cs1 -16.7%
c1nc(NCC2CCCC2)c2cc(-c3ccc4c(c3)OCO4)ccc2n1 7.36%
Fc1cccc(Nc2nc(-c3ccncc3)nc3ccccc23)c1 -2.19%
Brc1cc(Br)cc(CNc2nccc(-c3ccc4c(c3)OCO4)n2)c1 -3.23%
FC(F)(F)c1cccc(Nc2nccc(-c3ccc4c(c3)OCO4)n2)c1 7.47%
COc1cccc(Nc2ncnc3sc(C)cc23)c1 -4.69%
O=[N+]([O-])c1cc(Nc2nccc(-c3ccc4c(c3)OCO4)n2)cc(C(F)(F)F)c1 -0.986%
Clc1cc(Cl)cc(CNc2ncncc2-c2ccc3c(c2)OCO3)c1 6.67%
Clc1cc(Cl)cc(CNc2cc(-c3ccc4c(c3)OCO4)ncn2)c1 -6.93%
O=C(Nc1nc2ccc(Cl)cc2s1)C1CCCO1 (stereo unspecified) -16.6%
Clc1ccccc1-c1ccc2ncnc(NCc3ccc4c(c3)OCO4)c2c1 -0.839%
CC(=O)Nc1cccc(NC(=O)c2cc3ccccc3o2)c1 -13.7%
COc1ccc(C(=O)c2sc(Nc3ccccc3F)nc2N)cc1 10%
CCOC(=O)c1ccc2ncc(C(=O)OCC)c(Nc3ccc(N4CCOCC4)cc3)c2c1 -17.7%
N#CCSc1nc(Nc2ccc3c(c2)OCO3)c2ccccc2n1 -21.3%
Cc1nc(N)sc1-c1csc(Nc2ccccc2)n1 -2.75%
Cc1ccc(CNc2ncnc3ccc(-c4ccoc4C)cc23)o1 15.1%
Cc1ccnc(NC(=O)c2cccc(S(=O)(=O)N3CCN(c4ccccc4)CC3)c2)c1 -4.96%
Cc1noc(CN(C)c2ncnc3ccc(-c4ccc5c(c4)OCO5)cc23)n1 -6.39%
c1cncc(CNc2cc(-c3ccc4c(c3)OCO4)ncn2)c1 -0.949%
c1nc(NCC2CCCOC2)c2cc(-c3ccc4c(c3)OCO4)ccc2n1 (stereo unspecified) -7.3%
COc1cccc(-c2sc3ccccc3c2-c2ccc(OCCN3CCCC3)cc2)c1 1.27%
O=c1cc(-c2ccccc2Cl)oc2c(NS(=O)(=O)c3ccccc3C(F)(F)F)ccc(O)c12 -8.7%
COc1cccc(Nc2ncnc3ccccc23)c1 -17.9%
Cc1nc(CNc2ncnc3ccc(-c4ccoc4)cc23)cs1 1.03%
Cc1c(-c2ccnc(NCc3ccc(Cl)cc3)n2)sc(=O)n1C 2.58%

outcome, inactive:
CCOC(=O)c1ccc(-c2ccc3ncnc(NCc4ccc(C)o4)c3c2)o1

— PubChem BioAssay AID602127 (Broad Institute, 2011)
